From PubChem BioAssay AID624330 (Southern Research Specialized Biocontainment Screening …, 2012) come the findings set out here.

Structures are written as SMILES. Values joined by “and” are separate entries in the source; they are usually repeats but may differ in a detail not shown here. Equal values may be shown once. In all, about 340,000 compounds went through this assay and about 2,100 (0.62%) were called active. These entries were drawn from the full list. Entries with a potency or affinity are not part of this list. Values without a mark were called inactive.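 The calls were made as follows: active = first-screen hits whose inhibition reached a set limit at any dose in the follow-up dose series; inconclusive = inhibition above the set first-screen limit but never retested; inactive = the rest.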

The target of the test is Rac GTPase-activating protein 1 (Homo sapiens) (UniProt Q9H0H5). Briefly: MgcRacGAP GTPase-activating activity inhibitors, confirmation, biochemical, ADP Hunter fluorescence, primary and confirmatory (AID 624330).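 Also: fluorescence reports GDP produced by GAP-driven GTP hydrolysis.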 As to conditions: MgcRacGAP-stimulated Rac1 GTP hydrolysis, at 30 µM, stronger effect = higher value, GST-tagged Rac1 F28L mutant substrate.
Chain of Rac GTPase-activating protein 1 (Homo sapiens) (Q9H0H5 whole entry, looked up): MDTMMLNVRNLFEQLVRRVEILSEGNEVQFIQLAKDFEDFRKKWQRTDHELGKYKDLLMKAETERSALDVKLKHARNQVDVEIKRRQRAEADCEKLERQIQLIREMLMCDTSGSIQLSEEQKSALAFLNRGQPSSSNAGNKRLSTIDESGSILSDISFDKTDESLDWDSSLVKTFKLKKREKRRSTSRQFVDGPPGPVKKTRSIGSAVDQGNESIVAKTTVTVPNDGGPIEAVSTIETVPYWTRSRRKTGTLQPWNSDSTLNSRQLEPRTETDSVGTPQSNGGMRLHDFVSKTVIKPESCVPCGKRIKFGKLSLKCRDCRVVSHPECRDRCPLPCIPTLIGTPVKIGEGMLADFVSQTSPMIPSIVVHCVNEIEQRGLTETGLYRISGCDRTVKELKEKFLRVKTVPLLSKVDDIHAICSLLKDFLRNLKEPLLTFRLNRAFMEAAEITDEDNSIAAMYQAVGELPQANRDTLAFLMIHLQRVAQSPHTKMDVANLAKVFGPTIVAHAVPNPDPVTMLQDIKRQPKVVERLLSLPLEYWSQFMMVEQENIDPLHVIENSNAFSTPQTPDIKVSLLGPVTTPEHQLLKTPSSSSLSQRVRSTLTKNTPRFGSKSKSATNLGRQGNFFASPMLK
Take `c1ccc2c(c1)Nc1cc3ccccc3cc1O2`: the inhibition is -1.21%. The result for `COc1cccc(/C=N/NC(=O)CCn2nnc3ccccc32)c1` reads 1.99%; that for `Cc1cccc(C(C)n2nnc3ccccc32)c1O` (stereo unspecified), 6.53%; that for `COc1ccc(/C=N/NC(=O)C(C)n2nnc3ccccc32)cc1OC` (stereo unspecified), 8.77%. On to `COc1ccc(/C=N/NC(=O)Cn2nnc3ccccc32)cc1OC`, for which the inhibition is 3.04%. The same measure for `CCOc1cc(/C=N\NC(=O)Cn2nnc3ccccc32)ccc1O`: 28.1%; for `COc1ccc(/C=N/NC(=O)CCn2nnc3ccccc32)cc1`: 15.9%. The result for `COc1cccc(/C=N/NC(=O)C(C)n2nnc3ccccc32)c1` (stereo unspecified) reads 9.47%; that for `COc1ccc(C(O)c2nc3ccccc3n2C)cc1OC` (stereo unspecified), 3.18%.

Take `O=C(c1ccnc(Cl)c1)N1CCCC(Nc2ccc(F)cc2)C1` (stereo unspecified): the inhibition is 6.71%. `CCc1nnc(NC(=O)CSc2nnc(C3CC3)n2C)s1`: the inhibition is 3.03%. For the compound `Cc1ccc(OC/C(O)=C(\C#N)c2nc3ccccc3s2)cc1`, the inhibition was 0.24%. As to `CN(C1CCS(=O)(=O)C1)S(=O)(=O)c1ccc(N2CCCC2=O)cc1` (stereo unspecified), the inhibition is 14.4%.

Take `COc1ccc(CCNC(=O)C(=O)NCC2CCCN2S(=O)(=O)c2ccccc2)cc1OC` (stereo unspecified): the inhibition was 1.68%. The same measure for `CC(NC(=O)Nc1ccc([N+](=O)[O-])cc1)C(c1cccs1)N1CCCC1` (stereo unspecified): 8.33%; for `COc1ccc(/C=N/NC(=O)CCn2c3ccccc3c3ccccc32)cc1O`: 11.7%; for `COc1ccc(/C=N/NC(=O)CCn2c3ccccc3c3ccccc32)cc1OC`: -2.76%.

In the case of `COc1ccc(CCc2ccc3cc(OC)ccc3n2)cc1`, the inhibition is 1.87%. The result for `O=C(O)c1ccccc1C(=O)N(Cc1ccccc1)Cc1ccccc1` reads 4%; that for `CC(C)[C@H](N)c1cn([C@@H](CO)C(=O)N2CCNCC2)nn1`, 6.71%; that for `CCCc1c(C(=O)N/N=C/c2ccc3c(c2)OCO3)nnn1-c1nonc1N`, 3.5%. In the case of `CC(C#N)(NC(=O)CN1CCN(S(=O)(=O)c2cccc(F)c2)CC1)C1CC1` (stereo unspecified), the inhibition is 23.8%. The result for `COc1ccc(CCC(=O)N2CCN(S(=O)(=O)c3ccc(OC)c([N+](=O)[O-])c3)CC2)cc1` reads 14.3%; that for `Cc1nc2ncnn2c(C)c1CCC(=O)NCCc1ccccc1`, 3.16%; that for `Cc1ccc([N+](=O)[O-])c2c1C(N1CCCC1)C(C)(C)O2` (stereo unspecified), 5.51%.

For the compound `N#Cc1ccccc1NC(=O)CN1CCN(Cc2ccccc2)CC1`, the inhibition is -4.52%. For the compound `COC(=O)c1ccc(C)c(-n2c(C)cc(C=O)c2C)c1`, the inhibition was 2.91%. On to `CCOC(=O)N1CCN(c2ccc(Cl)c(Cl)c2)CC1`, for which the inhibition was -6.41%. The result for `COC(=O)N1CCN(c2ccc(Cl)c(Cl)c2)CC1` reads 6.48%; that for `Clc1cccc(N2CCN(CCCN3CCN(c4ccccc4)CC3)CC2)c1`, 7.52%; that for `NC(=O)CN1CCN(c2cccc(Cl)c2)CC1`, 6.34%. On to `COc1ccc(NC(=O)c2ccc3ccccc3n2)cc1S(=O)(=O)N1CCCCC1`, for which the inhibition is 3.75%. In the case of `O=C(O)C(O)Cc1c[nH]c2ccccc12` (stereo unspecified), the inhibition is 5.43%. In the case of `Cc1ccc(S(=O)(=O)Nc2ccccc2N=Cc2ccc([N+](=O)[O-])cc2[N+](=O)[O-])cc1`, the inhibition is 4.67%. The same measure for `CCCN1CCN(CC(=O)Nc2nc3ccccc3s2)CC1`: 12.4%; for `CCOC(=O)N1CCN(CC(=O)Nc2nc3ccccc3s2)CC1`: -4.03%. The same measure for `O=C(CN1CCN(c2ccccn2)CC1)Nc1nc2ccccc2s1`: 12.2%. As to `CCOc1ccc2nc(NC(=O)CN3CCN(CC)CC3)sc2c1`, the inhibition was 5.24%. In the case of `O=C(CN1CCN(Cc2ccccc2)CC1)Nc1nc2ccccc2s1`, the inhibition is 14%. The same measure for `COc1ccc2nc(NC(=O)CN3CCN(C)CC3)sc2c1`: 14.5%; for `Cc1[nH]nc(N=CC2=C(O)CC(c3ccco3)CC2=O)c1-c1ccccc1` (stereo unspecified): -2.48% and -0.93%. Take `CNC(=O)c1cc(C(=O)c2ccc(F)cc2Cl)c[nH]1`: the inhibition was 4.17%. The same measure for `CC1CCCCC1NC(=O)C1CC=CCC1C(=O)O` (stereo unspecified): -1.3%; for `CCC1=C(OC(=O)N(CC)CC)N2C(=O)OC(=NCC(=O)OC)[C@]2(Cc2ccccc2)[C@H]2C1=CC[C@H]1C(=O)N(C)C(=O)[C@H]12`: 0.87%. The same measure for `S=C(NCCc1ccccc1)N1CCN(C(=S)NCCc2ccccc2)CC1`: 1.96%; for `COc1ccc(N2CCN(C(=S)NCCc3ccccc3)CC2)cc1`: 5.11%. Regarding `CC1CCN(CC(=O)Nc2ccccc2C(=O)NC2CC2)CC1`, the inhibition is 3.3%. Consider `O=C(CN1CCN(c2ccccc2)CC1)Nc1ccccc1C(=O)NCCc1ccccc1`, for which the inhibition was 15.8%. Turning to `O=C(CN1CCN(c2ccc(F)cc2)CC1)Nc1ccccc1C(=O)NCCc1ccccc1`, the inhibition is 9.18%. Regarding `O=C(NC(=S)N1CCN(c2ccccc2)CC1)c1ccco1`, the inhibition was 5.3%. The result for `O=C(CN1CCN(S(=O)(=O)c2ccccc2)CC1)Nc1ccccc1C(=O)NC1CC1` reads 4.29%. For `O=C(NC(=S)N1CCN(c2ccc([N+](=O)[O-])cc2)CC1)c1ccco1`, the inhibition was 13.1%. The result for `O=C1CN(C(=O)CNCc2ccc(Cl)cc2)c2ccccc2N1` reads 31.7%; that for `CCCC(C(=O)Nc1ccc(S(=O)(=O)N2CCOCC2)cc1)c1ccccc1` (stereo unspecified), 4.26%. For `Cc1nn(C)c(C)c1NC(=O)CN1CCC(O)(c2ccc3c(c2)OCO3)CC1`, the inhibition is 2.97%.

`COc1ccccc1NC(=O)c1ccc2c(c1)CCN2S(C)(=O)=O`: the inhibition was 6.1%. Consider `CC(C)NC(=S)N/N=C1\CCCc2ccccc21`, for which the inhibition was 3.57%.

Regarding `Nc1nc(NC(=O)c2ccc(F)cc2)ns1`, the inhibition is 7.21%. The same measure for `Cc1nc2ccc(N)cc2c(=O)n1Cc1ccc(Cl)cc1`: 4.23%; for `Nc1nc(N)c2cc(CNc3ccc(Cl)c(Cl)c3)ccc2n1`: 14.7%; for `Cc1c(C(C)C[C@H](C)O)oc(=O)c2c1Oc1c(C)c(C(C)C[C@H](C)O)oc(=O)c1C2` (stereo partly specified): 7.75%.

Broadly, the inhibition is the drop in the measured response relative to a control, in per cent.
